Compound activity (PubChem BioAssay)
Only some compounds are listed: those with a hit (about 10% of all), similar ones and a draw of the others.
Mm-Cpn inhibitor – Inhibitors of TCP-1 ring complex (TRiC) of Methanococcus maripaludis (MmCpn): qHTS; Potency, µM (top dose mostly 76.9 µM), for inactives: at the highest dose activity, negative = inhibition, hits mostly inhibitors; purified Mm-Cpn ATPase, ADP Transcreener TR-FRET; AID 504842, 2011; Chaperonin Mm-Cpn (Methanococcus maripaludis); 330,000 tested, 0.031% active; further: potency means the concentration at half of the fitted maximal effect; nearly all actives have a fitted effect of over 80% in size
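Quantitative HTS used 25 nM Mm-CPN and 10 uM ATP in magnesium/KCl Tris buffer, pH 7.4, with 1 mM DTT. Hydrolysis ran 30 min at 37°C; ADP was read by HTRF.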
Sfp PPTase inh – qHTS Assay for Inhibitors of Bacillus subtilis Sfp phosphopantetheinyl transferase (PPTase); 4'-phosphopantetheinyl transferase ffp (Bacillus subtilis), Q9F4F7; Potency, µM, for inactives: largest response in the series, negative = inhibition, usual class: inhibitors; 310,000 tested, 3.5% active; Biochemical Sfp PPTase activity, qHTS;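 further: the enzyme is Sfp with the accession as filed and its product quenches rhodamine fluorescence; potency means the concentration at half of the fitted maximal effect; 0% = enzyme reaction without inhibitor and -100% = no enzyme wells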
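Buffer: 50 mM Hepes-Na pH 7.6, 10 mM MgCl2, 0.01% Nonidet P-40, 0.01% BSA. Enzyme 15 nM, pre-exposed to compound 15 min; substrates then added and fluorescence change tracked over 30 min.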
G9a block – qHTS Assay for Inhibitors of Histone Lysine Methyltransferase G9a; Histone-lysine N-methyltransferase EHMT2 (Homo sapiens), Q96KQ7; G9a H3K9 monomethylation, AlphaScreen, 2 h; Potency, µM (titrated, usually from 102 µM), without a hit: at the highest dose activity, negative = inhibition, actives largely listed as inhibitors; 350,000 tested, 8.8% active; further: potency means the concentration at half of the fitted maximal effect; nearly all actives have a fitted effect of over 75% in size
Target sequence (Q96KQ7 913-1193 limits assumed): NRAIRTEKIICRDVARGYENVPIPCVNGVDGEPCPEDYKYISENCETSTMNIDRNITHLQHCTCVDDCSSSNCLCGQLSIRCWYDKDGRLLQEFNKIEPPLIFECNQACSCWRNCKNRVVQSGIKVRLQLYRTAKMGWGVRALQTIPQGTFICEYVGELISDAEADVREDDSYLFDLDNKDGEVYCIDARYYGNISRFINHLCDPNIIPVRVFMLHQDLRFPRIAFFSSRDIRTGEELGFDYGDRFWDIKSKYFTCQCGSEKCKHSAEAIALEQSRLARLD
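Quantitative HTS format: methyltransferase activity on a biotin-tagged H3K9 peptide is measured by AlphaScreen, using a rabbit anti-monomethyl-H3K9 antibody with streptavidin donor and anti-IgG acceptor beads. Final levels are 20 nM enzyme, 500 nM peptide, 20 uM SAM; 2 h RT.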
PLK1 PBD block – qHTS for Inhibitors of PLK1-PDB (polo-like kinase 1 - polo-box domain): Primary Screen. Plk1 PBD binding of FITC phosphopeptide, fluorescence polarization. 360,000 tested, 2.8% active. Potency, µM, for the others: max response, negative = inhibition, usual class: inhibitors; further: potency means the concentration at half of the fitted maximal effect; series mostly up to about 57 µM; nearly all actives have a fitted effect of over 65% in size
CCT chaperon mod – High-Throughput Screening for Modulators of Cytosolic Chaperonin Activity; 360,000 tested, 0.3% active; purified chaperonin ATPase assay, HTRF ADP detection, 30 min; activity change, % (test concentration not listed), hits read low; AID 651819, 2012; in the data active means activity change below about -30%
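Nucleotide hydrolysis assay: TRiC at 20–40 nM final (set by batch activity) with 10 uM ATP, 30 min at 37 °C, in presence of 76 uM compound. Detection by competitive ADP HTRF, 30 min ambient.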
VDR inh – Inhibitors of the vitamin D receptor (VDR): qHTS. 400,000 tested, 0.93% active. Vitamin D3 receptor (Homo sapiens), P11473. Potency, µM, for the others: max response, negative = inhibition, usual class: inhibitors. VDR-SRC2-3 peptide fluorescence polarization, 2 h; further: potency means the concentration at half of the fitted maximal effect
Target sequence (P11473 whole entry, looked up): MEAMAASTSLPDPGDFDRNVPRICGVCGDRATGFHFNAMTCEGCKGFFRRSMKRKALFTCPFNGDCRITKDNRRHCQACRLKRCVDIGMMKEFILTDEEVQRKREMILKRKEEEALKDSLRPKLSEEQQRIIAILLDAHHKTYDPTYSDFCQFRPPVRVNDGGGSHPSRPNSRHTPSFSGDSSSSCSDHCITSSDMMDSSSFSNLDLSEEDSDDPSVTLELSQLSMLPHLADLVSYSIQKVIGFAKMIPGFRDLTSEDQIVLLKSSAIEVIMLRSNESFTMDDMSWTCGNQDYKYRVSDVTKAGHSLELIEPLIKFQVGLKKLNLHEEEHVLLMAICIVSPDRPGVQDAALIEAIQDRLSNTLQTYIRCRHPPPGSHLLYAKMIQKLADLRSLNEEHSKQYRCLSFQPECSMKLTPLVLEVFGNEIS
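Measured by FP: displacement of SRC2-3 coactivator peptide from VDR by library compounds, following a two-hour ambient incubation.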
* hit, by the source's call; ? = inconclusive; nt = no result shown; [ ] = another dose, or the depositor's remark. Unless noted, the call rests on the fitted dose curve; in most records, active means well fitted curve in the direction sought with a large enough effect; inconclusive means small, poorly fitted or top-dose-only effect, or another doubt; inactive means no such curve, though single readings can be large; an effect the other way counts as inactive or inconclusive. Unless noted, on the % scale 0 is the no-effect control and ±100 the full control effect.

SMILES	Mm-Cpn inhibitor	Sfp PPTase inh	G9a block	PLK1 PBD block	CCT chaperon mod	VDR inh
CCOc1ccc(S(=O)(=O)N(C(=O)c2ccncc2)c2ccc3oc(C)c(C(=O)OC)c3c2)cc1	nt	nt	?	nt	nt	-16%
CCc1ccc(CN2CCC(N3CCC(C(=O)N4CCCC4)CC3)CC2)o1	-7%	10%	16%	-6%	0	3%
CC(C)CN(C(=O)COC(=O)c1ccc2c(c1)NC(=O)CS2)C1CCS(=O)(=O)C1 (stereo not drawn)	-1%	50µM*	?	21µM*	-2	-19%
Cc1ccc(C(=O)N=c2sccn2C)cc1S(=O)(=O)N1CCOCC1	0%	nt	40µM*	-5%	0	-4%
CCOc1cccc2cc(-c3nc4sc(C(=O)Nc5ccc(C)cc5)c(C)c4c(=O)[nH]3)c(=O)oc12	nt	nt	5%[59 µM]	nt	nt	5%
CN1CCN(C(=S)NC(=O)c2ccc(Br)cc2)CC1	?	?	40µM*	3%	0	13%
CCc1ccc(C(=O)c2cn(CC(=O)Nc3cccc(OC)c3)c3cc4c(cc3c2=O)OCO4)cc1	nt	nt	-1%[59 µM]	nt	nt	14%
COc1cccc(NC2=CC(c3ccc(C(C)C)cc3)N(c3cccc(OC)c3)C2=O)c1 (stereo not drawn)	nt	nt	?	nt	nt	20µM*
Nn1c(SCCOc2ccccc2)nnc1-c1cccnc1	0%	2%	50µM*	-18%	-2	-11%
O=C(Nc1ccc(S(=O)(=O)N2CCCCC2)cc1)c1ccccc1Cl	1%	0%	4%	30µM*	1	-17%
CCOc1ccc(N2CC(NC(=O)c3ccc(S(=O)(=O)N4CCOCC4)cc3)CC2=O)cc1 (stereo not drawn)	nt	nt	5%[59 µM]	nt	nt	0%
COc1ccc(N2CCN(C(=O)CCc3c(C)nc4cc(-c5cccc(F)c5)nn4c3C)CC2)cc1	nt	nt	-5%[59 µM]	nt	nt	3%
Cc1cccc(C)c1NC(=S)N(c1ccccc1)C(C)C	-1%	8%	33%[59 µM]	30µM*	0	7%
COc1cc(C)ccc1OCCSc1nc2ccc(NC(=O)c3ccc(F)cc3)cc2s1	nt	nt	7%[59 µM]	nt	nt	0%
COc1cc(CN(C)C)cc(C=O)c1O	0%	1%	nt	-9%	-3	7%
OCC1(CCc2ccccc2)CCN(Cc2cnc(N3CCCC3)s2)CC1	2%	50µM*	-43%	-12%	0	6%
CC(/C=N/n1c(-c2ccco2)n[nH]c1=S)=C\c1ccco1	3%	45µM*	1.4µM*	-29%	1	-6%
COc1ccc(Br)cc1CN1CCC(N2CCCC2)CC1	1%	?	25µM*	4%	-1	-18%
CCCCn1c(=O)n(-c2cc(OC)ccc2OC)c(=O)c2c3c(sc21)CN(C(C)=O)CC3	nt	nt	11%[59 µM]	nt	nt	-12%
COc1ccc(S(=O)(=O)CCC(=O)Nc2cc(C)ccc2OC)cc1	-1%	50µM*	28µM*	-11%	0	-14%
Oc1ccc(Br)cc1/C=N/N1CCCCC1	-4%	0%	11µM*	0%	1	-16%
COc1ccc(CCNC(=O)C2CC(c3cccc([N+](=O)[O-])c3)=NO2)cc1 (stereo not drawn)	0%	8%	23%[59 µM]	5%	2	-9%
O=C1S/C(=C\c2ccccc2)C(=O)N1CC(O)Cn1c2ccccc2c2ccccc21 (stereo not drawn)	-10%	-8%	-19%[59 µM]	-4%	3	11%
CCc1ccccc1NC(=O)CSC1=C(C#N)C(c2ccc(O)c(OC)c2)C2=C(CCCC2=O)N1 (stereo not drawn)	1%	?	8.9µM*	11µM*	1	-13%
COc1ccc(/C=N/Nc2nc(=O)[nH]nc2C)cc1OC	-1%	19%	-1%	-5%	-3	13%
SMILES	Mm-Cpn inhibitor	Sfp PPTase inh	G9a block	PLK1 PBD block	CCT chaperon mod	VDR inh
Cc1ccc(CCNC(=O)c2cc3c(=O)oc4ccccc4c3s2)cc1	nt	nt	1%[59 µM]	nt	nt	1%
CCOC(=O)N1CCN(C(=S)NC(=O)c2ccnn2C)CC1	1%	?	20µM*	-12%	0	5%
Cc1ccc(S(=O)(=O)Nc2c(O)c3ccccc3oc2=O)cc1	0%	0%	28µM*	-3%	-1	9%
CN1C(=O)c2ccccc2Sc2ccc(NC(=O)c3ccc(C#N)cc3)cc21	nt	nt	-3%[59 µM]	nt	nt	4%
CCOc1ccc(/C=C2\SC(=S)N(CCC(=O)O)C2=O)cc1	0%	8%	4%	-11%	0	8%
CC(C)C[C@H](NC(=O)[C@H](CCCCN)NC(=O)[C@H](CCCNC(=N)N)NC(=O)[C@H](C)NC(=O)[C@H](CO)NC(=O)[C@H](CCCCN)NC(=O)[C@H](CCCNC(=N)N)NC(=O)[C@H](C)NC(=O)CNC(=O)[C@@H](NC(=O)[C@H](Cc1ccccc1)NC(=O)CNC(=O)CNC(=O)[C@@H](N)Cc1ccccc1)[C@H](C)O)C(=O)N[C@@H](C)C(=O)N[C@@H](CC(N)=O)C(=O)N[C@@H](CCC(N)=O)C(=O)O	nt	14%	24%[59 µM]	nt	nt	-1%
COc1ccc(-c2nnc(SCCOc3ccccc3C)o2)cc1OC	nt	nt	-35%[59 µM]	nt	nt	10%
Cc1cccc(N2CCN(C(=S)c3ccc4c(c3)OCO4)CC2)c1	nt	nt	nt	11µM*	0	79µM*
O=C(c1ccccc1)N1CCN(CCc2ccncc2)CC1	nt	nt	-21%[59 µM]	nt	nt	19%
Cc1ccc(NC(=O)c2ccc(F)c(S(=O)(=O)NCCc3ccccc3)c2)cc1F	nt	nt	-23%[59 µM]	nt	nt	12%
COc1ccc(/C=C/C(=O)Nc2ccc3nc4c(c(Nc5ccc(OC)c(OC)c5)c3c2)CCCC4)cc1	nt	nt	8.9µM*	nt	nt	53%
CC1CCCC2(C1)NC(=S)N(c1ccccc1)N2 (stereo not drawn)	0%	50µM*	?	-5%	-1	?
Cc1ccc2c(c1)N(C(=O)Nc1cccc(C)c1C)CCO2	nt	nt	-19%[59 µM]	nt	nt	4%
Cn1cccc1C(NC(=O)c1ccccc1)C(Cl)(Cl)Cl (stereo not drawn)	3%	9%	45µM*	1%	-1	-9%
COc1ccc(C(=O)NCc2ccc3c(c2)CCN3C(=O)c2ccncc2)cc1	nt	nt	1%[59 µM]	nt	nt	22%
COc1ccc(CNC(=O)C2CCCN(C(=O)c3cnn(-c4ccc(F)cc4)c3-n3cccc3)C2)cc1 (stereo not drawn)	nt	nt	8%[59 µM]	nt	nt	4%
CCOC(=O)c1ccccc1NC(=O)c1sc2nc3n(c(=O)c2c1C)CCCC3	nt	nt	14µM*	nt	nt	18%
Cc1sc(-n2c(C)cc(/C=N/n3cnnc3)c2C)c(C#N)c1C	-3%	20µM*	8.9µM*	17µM*	0	?
